# Results filed as inconclusive are left out. A call without a number means that no potency is given here. A number with no mark means an inactive call. The source made the active and inactive calls. Calls follow the shape of the dose curve; as a rule, active = well fitted cell-killing curve with a large enough effect in the repeat runs; inconclusive = weak or mixed curves, or effect the other way; inactive = flat fitted curve, though single readings scatter.
# Assay: qHTS RealTime-Glo MT Cell Viability Assay in HEK293 cells - 0 hour (AID 1224880); also: top concentration of the series differs between compounds; nearly all actives have a fitted effect of over 45% in size
# Details: RealTime-Glo luminescence; series mostly up to 76.8 µM
# From the text: U.S. Tox21 Program National Center for Advancing Translational Sciences [NCATS] NIH Chemical Genomics Center [NCGC] U.S. Environmental Protection Agency [EPA] National Institutes of Environmental Health Sciences [NIEHS] National Toxicology Program [NTP] U.S. Food and Drug Administration [FDA] Tox21 Assay Overview: Measure of cell viability is critical in the cell-base assay. Analysis of cell viability is necessary for the characterization of cell responses to cytotoxic drugs and environmental stress. A RealTime-Glo MT Cell Viability Assay to monitor cell viability in real time of continues cell culture during 40 hours of compound treatment was used to screen Tox21 10K library compounds in Hek293 cells. The RealTime-Glo MT Cell Viability Assay is a nonlytic, homogeneous, bioluminescent method to measure cell viability in real time using a simple, plate-based method. The assay involves adding NanoLuc luciferase and a cell-permeant prosubstrate to cells in culture. Viable cells reduce the proprietary prosubstrate to generate a substrate for NanoLuc luciferase. This substrate diffuses from cells into the surrounding culture medium, where it is rapidly used by the NanoLuc Enzyme to produce a luminescent signal. The signal correlates with the number of viable cells, making the assay well suited for cytotoxicity studies.
# Tox21 Assay Protocol Summary: The mixture of Hek293 cell suspension and reagents were dispensed at 600cells/6 ul/well in 1536-well tissue culture treated black solid bottom plates using a Multidrop dispenser. After the assay plates were incubated at a 37 C/5% CO2 incubator for 5 hours, 23 nL of compounds dissolved in DMSO, positive and negative controls was transferred to the assay plate by a pintool work station. The plates were incubated at 37 C for 40 hours. The luminescence intensity were measured at 0h, 8h, 16h, 24h, 32h and 40h time points using ViewLux plate reader during compound treatment.
Compound,Potency,"activity change, negative = cytotoxicity"
Cc1ncc([N+](=O)[O-])n1C,inactive,
C=CCc1ccc(O)c(OC)c1,inactive,
CN(C)CCOC(c1ccccc1)c1ccccc1,inactive,
C=C(C)C(=O)OCC(C)O (stereo not given),inactive,
CS(=O)(=O)OCCCCOS(C)(=O)=O,inactive,
C[C@](N)(Cc1ccc(O)c(O)c1)C(=O)O,inactive,
O=C(Nc1ncc([N+](=O)[O-])s1)c1cccs1,inactive,
Cc1cc(C)nc(NS(=O)(=O)c2ccc(N)cc2)n1,inactive,
CC(C)c1c(C(=O)Nc2ccccc2)c(-c2ccccc2)c(-c2ccc(F)cc2)n1CC[C@@H](O)C[C@@H](O)CC(=O)O,inactive,
COc1ccc2c(c1)c(CC(=O)O)c(C)n2C(=O)c1ccc(Cl)cc1,inactive,
O=C1NS(=O)(=O)c2ccccc21,inactive,
CC(C)C(=O)Nc1ccc([N+](=O)[O-])c(C(F)(F)F)c1,inactive,
CN(C)CCOC(C)(c1ccccc1)c1ccccn1 (stereo not given),inactive,
F[B-](F)(F)F,inactive,
CNNCc1ccc(C(=O)NC(C)C)cc1,inactive,
NC1CCCCC1,inactive,
CCCc1cc(=O)[nH]c(=S)[nH]1,inactive,
CC(=O)CC(c1ccccc1)c1c(O)c2ccccc2oc1=O (stereo not given),inactive,
CCCCC1(COC(=O)CCC(=O)O)C(=O)N(c2ccccc2)N(c2ccccc2)C1=O,inactive,
OC[C@H]1O[C@H](O[C@]2(CCl)O[C@H](CCl)[C@@H](O)[C@@H]2O)[C@H](O)[C@@H](O)[C@H]1Cl,inactive,

Compound,Potency,"activity change, negative = cytotoxicity"
Nc1ccc2c(c1)CN1C(=O)c3ccccc3C1=N2,,5.64% [at 15.8 µM]
CCOC(N)=O,inactive,
CCCCCCCC(=O)OCC(COC(=O)CCCCCCC)OC(=O)CCCCCCC,inactive,
COc1ccc2cc(S(=O)(=O)N[C@H](CC(=O)N[C@H](Cc3ccc(CN4[C@H](C)CCC[C@@H]4C)cc3)C(=O)N(C)C(C)C)c3ccc4c(c3)OCO4)ccc2c1,inactive,
O=C1NC(=O)C(c2ccccc2)(c2ccccc2)N1,inactive,
CCN(CC)C(=O)c1cccc(C)c1,inactive,
O=c1[nH]cnc2c1ncn2[C@H]1CC[C@@H](CO)O1,inactive,
CCCCCCc1ccc(O)cc1O,inactive,
Nc1c2c(nc3ccccc13)CCCC2,inactive,
CCCCNC(=O)NS(=O)(=O)c1ccc(C)cc1,inactive,
NC(=O)c1cccnc1,inactive,
CCCCCCCCCCCC[N+](C)(C)Cc1ccccc1,inactive,
Cn1c(=O)c2c(ncn2C)n(C)c1=O,inactive,
NS(=O)(=O)c1cc2c(cc1Cl)NCNS2(=O)=O,inactive,
Cc1cn([C@H]2C=C[C@@H](CO)O2)c(=O)[nH]c1=O,inactive,
CCCCCCCCCCCCCCCC[N+](C)(C)Cc1ccccc1,inactive,
CC(C)NCC(O)c1ccc(O)c(O)c1 (stereo not given),inactive,
CN(C)C(=O)Nc1ccc(Cl)c(Cl)c1,inactive,
CC1(C)O[C@@H]2C[C@H]3[C@@H]4CCC5=CC(=O)C=C[C@]5(C)[C@@]4(F)[C@@H](O)C[C@]3(C)[C@]2(C(=O)CO)O1,inactive,
NC(CO)(CO)CO,inactive,
